The values below come from ChEMBL document CHEMBL4513216, “Probing the Open Global Health Chemical Diversity Library for Multistage-Active Starting Points for Next-Generation Antimalarials” (ACS Infect Dis, 2020).

The whole screen tested about 69,000 compounds, of which about 8,600 (12%) showed an effect of 50% or more. The entries come from a sample that favours strong results as a whole.

The test system of the test is Plasmodium berghei. As to the kind of experiment: Screen against P. berghei liver stage (PbLuc), transformed with Luciferase, at 10uM. In kind it is functional, HepG2. Conditions: tested at 10 uM.
On to `CCCc1c(C2CCOC(C)(C)C2)nc(N)c(C#N)c1-c1cnn(C)c1` (stereo not given), for which the INHIBITION is 4.15%.

For `N#Cc1cn[nH]c1NCc1cc(Cl)cc(Cl)c1O`, the INHIBITION was 62.2%. Turning to `O=C(c1cc[nH]n1)N1CCCC1c1ccccn1` (stereo not given), the INHIBITION stood at 13.5%. In the case of `C=Cn1ncc(CN2C[C@@H]3CCCN3C[C@H]2CCSC)c1C`, the INHIBITION amounted to 30.1%. Then `Cc1ccccc1C1CCN(C(=O)CCNC(=O)C(C)(C)C)C1` (stereo not given), with -66.4%; and `Cc1cc(Cl)ccc1C(=O)C1CCCN(Cc2cnc(N(C)C)s2)C1` (stereo not given), with 83%; and `CC(=O)N1CCN(C(=O)NCc2ccc(Cl)s2)CC1`, with 42%.

`CC(C)c1cc(N2CCC(N)CC2)n2nccc2n1`: the INHIBITION is given as -6.53%.

Take `NS(=O)(=O)CCNC(=O)c1nnn(-c2ccccc2)c1C1CC1`: the INHIBITION is 56.8%.

As for `CCOCCN1CCN(CC(O)c2ccc(F)cc2)CC1` (stereo not given), the INHIBITION is reported as 37.9%. For `CC(NC(=O)COCC(F)(F)F)c1nnc2n1CCCCC2` (stereo not given), the INHIBITION is on record as -27.8%. For the compound `CC(C)c1nc2n(n1)CC(NCc1nc(C3CC3)no1)CC2` (stereo not given), the INHIBITION was 16.8%. In the case of `O=C(c1ccncn1)N1CCC[C@]2(C[C@@H](OCC3CC3)CO2)C1`, the INHIBITION turned out to be 42.7%.

`O=S(=O)(c1cccnc1)N1CCN(Cc2nc(-c3ccco3)cs2)CC1`: the INHIBITION turned out to be 33.4%. `Cc1noc(C)c1CN1C[C@@H]2C[C@@H](C)O[C@@H]2C1`: the INHIBITION turned out to be -10.2%. Regarding `CC(NC(=O)c1ccc(=O)n(C)c1)c1ccccc1-n1cccn1` (stereo not given), the INHIBITION stood at 53.8%. In the case of `COC(=O)CNC(=O)CCc1cc(Br)cs1`, the INHIBITION is listed as 7.19%.

For the compound `CN1Cc2ccccc2N(CC(O)C(F)(F)F)CCC1=O` (stereo not given), the INHIBITION stood at 18.4%.

Take `Cc1c[nH]nc1C1CCCCN1C(=O)CNS(C)(=O)=O` (stereo not given): the INHIBITION is listed as 48.6%. For the compound `CCc1c(C(=O)N2CCC(CC(N)=O)CC2)cnn1C(C)(C)C`, the INHIBITION was determined as 47.1%. Take `CCNc1cc2c(nn1)CCN(C(=O)CC1CCCC1)C2`: the INHIBITION amounted to 17.4%.

In the case of `CC(C)c1nnc(NC(=O)Cc2csc(-c3nnc[nH]3)n2)s1`, the INHIBITION is on record as 76.7%. Regarding `Cc1ccc(C(C)(O)CNC(=O)NCCc2ccc3c(c2)CCO3)o1` (stereo not given), the INHIBITION is listed as 23.2%. Take `CCn1cnnc1CNC(=O)NCC(C(C)C)N1CCOCC1` (stereo not given): the INHIBITION is reported as 56.8%. The value for `COc1nn(C)c2c1CCCN(C(=O)c1ccccc1F)C2` was 3.25%. For the compound `Fc1cccc(NCc2ncc[nH]2)c1`, the INHIBITION was determined as 10.3%. Turning to `O=C(NCc1nncn1C1CC1)c1ccccc1OCC1CC1`, the INHIBITION came to 25.6%. On to `CC(C)n1nc2c(cc1=O)CN(CCOc1ccc(C#N)cc1)CC2`, for which the INHIBITION is listed as -7.94%. Regarding `CN(C)CCn1nc(C2CCN(S(=O)(=O)N(C)C)C2)c2cccnc21` (stereo not given), the INHIBITION is 6.33%. On to `CC(C)(C)c1cnc(CN2CCCS(=O)(=O)CC2)o1`, for which the INHIBITION turned out to be -7.94%. With `Cc1cc(O)cc(=O)n1CCCC(=O)Nc1n[nH]c2ccccc12`, the INHIBITION was 9.96%. Then `O=C(O)c1ccccc1-n1cnc(CN2CCc3ccccc3C2)c1`, with 12.8%; and `Cc1ccc(N(CC(=O)c2ccc(Br)cc2)C2=NCCCCC2)cc1`, with 87.6%. For `CCNc1ncc(C(=O)N2CCOC(CCCc3ccccc3)C2)cn1` (stereo not given), the INHIBITION is reported as 42.1%. Take `CSCc1ccc(N(C)CC2CCCN(C(C)C)C2)nc1` (stereo not given): the INHIBITION is given as -43.1%. Then `CN1CC2(CCC(C(=O)N3CCOCC3)CC2)Oc2ccccc2C1=O` (stereo not given), with -3.58%. Regarding `O=C(c1cscn1)N1CC[C@H]2[C@@H]1CCC(=O)N2c1ccccc1`, the INHIBITION came to 55.5%. For `NC(=O)C1CCN(C(=O)Cn2ccc3cc(Br)ccc32)CC1`, the INHIBITION worked out at 30.6%. As for `N#Cc1cnc2ccccc2c1N1CCN(CCC(=O)O)CC1`, the INHIBITION is given as 5.87%. Then `Cc1cc(N2CCC(C(=O)NC3CC3)CC2)nc(-c2ccncc2)n1`, with -0.219%; and `Cn1cnc2ccc(NC(=O)CC3CCN(C4CCCCC4)CC3)cc21`, with 12.17%. Then `CN(C)CCN1CCOCC2(CCCN(C(=O)Cc3ccccc3)C2)C1` (stereo not given), with 29%. Turning to `O=C(NCc1ccc(-n2cncn2)nc1)c1cc(Cl)ccn1`, the INHIBITION turned out to be 45%. `CC(C)NC(=O)C[C@@H]1CCNC[C@@H]1Cc1cc(-c2ccccn2)on1`: the INHIBITION is -14.2%.

With `O=C(NCc1nnc2n1CCCCC2)N(CC1CCOC1)C1CC1` (stereo not given), the INHIBITION is 55%. Regarding `COc1cccc2c1OCC(NCc1cnn(-c3ccccc3F)c1)C2` (stereo not given), the INHIBITION is 53.8%. With `CSCCC(=O)N1CCN(CC(C)(C)O)CC1`, the INHIBITION was determined as -94.3%. As for `CNC(=O)[C@@H]1C[C@@H](N)CN1C1CCN(c2ccccc2F)CC1`, the INHIBITION is listed as 61%. For `CCC(=O)Nc1cccc(OCC(=O)N(C)Cc2ccon2)c1`, the INHIBITION is given as 20.2%. Regarding `Cc1ccc(CN2C[C@@H]3[C@@H](C(=O)NCC(C)C)CCS(=O)(=O)[C@@H]3C2)cc1`, the INHIBITION turned out to be -36.9%.
